Measured values as given in PubChem BioAssay AID1159580 (chemical genetic matrix, 2015).
Among all 5,500 compounds or so, about 2,000 (36%) were called active. Roughly 18% stayed inconclusive and do not appear here. No stated cut-off is given here; in the data, active means normalized growth mostly below about 0.91 (no sharp cut-off); inconclusive means no clear call, values can overlap the other calls; inactive means mostly above about 0.92. The list shows a part of the results.

Assay: chemical genetic growth profiling, strain panel (AID 1159580);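 further: tested at 20 µM; growth read once vehicle control cultures reached saturation at 30 °C; 1 = growth at the plate median or of vehicle wells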
Settings: growth OD

Measured: normalized growth

OC(c1cc(C(F)(F)F)nc2c(C(F)(F)F)cccc12)C1CCCCN1 (stereo not drawn)
inactive: S. cerevisiae deletion strains, locus YJR066W, strain TOR1, stronger effect = lower value 0.936 | S. cerevisiae deletion strains, locus YJR075W, strain HOC1, stronger effect = lower value 0.978 | S. cerevisiae deletion strains, locus YKL009W, strain mrt4, stronger effect = lower value 0.987 | S. cerevisiae deletion strains, locus YKL068W, stronger effect = lower value 0.99 | S. cerevisiae deletion strains, locus YKL085W, strain MDH1 (second series), stronger effect = lower value 0.989 | S. cerevisiae deletion strains, locus YKL085W, strain MDH1, stronger effect = lower value 0.989 | S. cerevisiae deletion strains, locus YKL160W, strain elf1, stronger effect = lower value 0.99 | S. cerevisiae deletion strains, locus YKL190W, strain CNB1, stronger effect = lower value 0.99 | S. cerevisiae deletion strains, locus YKR001C, strain vps1, stronger effect = lower value 1 | S. cerevisiae deletion strains, locus YKR026C, strain gcn3, stronger effect = lower value 1.01 | S. cerevisiae deletion strains, locus YKR091W, strain srl3, stronger effect = lower value 1 | S. cerevisiae deletion strains, locus YLL001W, strain dnm1, stronger effect = lower value 1 | S. cerevisiae deletion strains, locus YLL026W, stronger effect = lower value 1.01 | S. cerevisiae deletion strains, locus YLL041C, strain sdh2, stronger effect = lower value 1.02 | S. cerevisiae deletion strains, locus YLR027C, strain aat2, stronger effect = lower value 0.996 | S. cerevisiae deletion strains, locus YLR039C, strain RIC1, stronger effect = lower value 1.12 | S. cerevisiae deletion strains, locus YLR058C, strain SHM2, stronger effect = lower value 0.991 | S. cerevisiae deletion strains, locus YLR102C, strain apc9, stronger effect = lower value 0.991 | S. cerevisiae deletion strains, locus YLR113W, strain HOG1, stronger effect = lower value 0.93 | S. cerevisiae deletion strains, locus YLR221C, strain rsa3, stronger effect = lower value 1.02 | S. cerevisiae deletion strains, locus YLR258W, strain gsy2, stronger effect = lower value 1.01 | S. cerevisiae deletion strains, locus YLR262C, strain YPT6 (second series), stronger effect = lower value 1.11 | S. cerevisiae deletion strains, locus YLR262C, strain YPT6, stronger effect = lower value 1.15 | S. cerevisiae deletion strains, locus YLR268W, strain sec22, stronger effect = lower value 0.975 | S. cerevisiae deletion strains, locus YLR320W, strain mms22, stronger effect = lower value 1.01 | S. cerevisiae deletion strains, locus YLR330W, strain CHS5, stronger effect = lower value 0.992 | S. cerevisiae deletion strains, locus YLR342W, strain FKS1 (second series), stronger effect = lower value 0.962 | S. cerevisiae deletion strains, locus YLR342W, strain FKS1, stronger effect = lower value 1.01 | S. cerevisiae deletion strains, locus YLR357W, strain rsc2, stronger effect = lower value 1.09 | S. cerevisiae deletion strains, locus YLR370C, strain arc18, stronger effect = lower value 1 | S. cerevisiae deletion strains, locus YLR371W, strain rom2, stronger effect = lower value 0.988 | S. cerevisiae deletion strains, locus YLR384C, strain iki3, stronger effect = lower value 1.01 | S. cerevisiae deletion strains, locus YLR418C, strain cdc73, stronger effect = lower value 0.931 | S. cerevisiae deletion strains, locus YML016C, strain PPZ1, stronger effect = lower value 0.989 | S. cerevisiae deletion strains, locus YML032C, strain rad52, stronger effect = lower value 0.978 | S. cerevisiae deletion strains, locus YML120C, strain ndi1, stronger effect = lower value 1 | S. cerevisiae deletion strains, locus YML124C, strain tub3, stronger effect = lower value 0.99 | S. cerevisiae deletion strains, locus YMR058W, strain fet3, stronger effect = lower value 0.997 | S. cerevisiae deletion strains, locus YMR078C, strain ctf18, stronger effect = lower value 0.994 | S. cerevisiae deletion strains, locus YMR125W, strain sto1, stronger effect = lower value 1 | S. cerevisiae deletion strains, locus YMR129W, stronger effect = lower value 0.997 | S. cerevisiae deletion strains, locus YMR205C, strain PFK2, stronger effect = lower value 1.01 | S. cerevisiae deletion strains, locus YMR223W, strain ubp8, stronger effect = lower value 0.973 | S. cerevisiae deletion strains, locus YMR231W, strain pep5, stronger effect = lower value 1.01 | S. cerevisiae deletion strains, locus YMR307W, strain GAS1, stronger effect = lower value 0.869 | S. cerevisiae deletion strains, locus YNL067W, strain RPL9B, stronger effect = lower value 0.981 | S. cerevisiae deletion strains, locus YNL071W, strain lat1, stronger effect = lower value 1.02 | S. cerevisiae deletion strains, locus YNL183C, strain NPR1, stronger effect = lower value 0.93 | S. cerevisiae deletion strains, locus YNL209W, strain ssb2, stronger effect = lower value 0.996 | S. cerevisiae deletion strains, locus YNL233W, strain BNI4, stronger effect = lower value 0.959 | S. cerevisiae deletion strains, locus YNL248C, strain rpa49, stronger effect = lower value 0.999 | S. cerevisiae deletion strains, locus YNL250W, strain rad50, stronger effect = lower value 0.986 | S. cerevisiae deletion strains, locus YNL271C, strain bni1, stronger effect = lower value 0.985 | S. cerevisiae deletion strains, locus YNL298W, strain CLA4, stronger effect = lower value 0.995 | S. cerevisiae deletion strains, locus YNL307C, strain MCK1, stronger effect = lower value 0.992 | S. cerevisiae deletion strains, locus YNL322C, strain KRE1 (second series), stronger effect = lower value 0.988 | S. cerevisiae deletion strains, locus YNL322C, strain KRE1, stronger effect = lower value 0.987 | S. cerevisiae deletion strains, locus YNR049C, strain mso1, stronger effect = lower value 1.01 | S. cerevisiae deletion strains, locus YNR052C, strain pop2, stronger effect = lower value 0.99 | S. cerevisiae deletion strains, locus YOL006C, strain TOP1, stronger effect = lower value 0.993 | S. cerevisiae deletion strains, locus YOL012C, strain htz1 0.986 | S. cerevisiae deletion strains, locus YOL147C, strain pex11, stronger effect = lower value 1.01 | S. cerevisiae deletion strains, locus YOR001W, strain rrp6, stronger effect = lower value 0.999 | S. cerevisiae deletion strains, locus YOR061W, strain CKA2, stronger effect = lower value 0.991 | S. cerevisiae deletion strains, locus YOR069W, strain VPS5, stronger effect = lower value 0.997 | S. cerevisiae deletion strains, locus YOR070C, strain gyp1, stronger effect = lower value 1.01 | S. cerevisiae deletion strains, locus YOR080W, strain dia2, stronger effect = lower value 1.02 | S. cerevisiae deletion strains, locus YOR083W, strain WHI5, stronger effect = lower value 1.03 | S. cerevisiae deletion strains, locus YOR106W, strain vam3, stronger effect = lower value 1.02 | S. cerevisiae deletion strains, locus YOR136W, strain idh2, stronger effect = lower value 0.988 | S. cerevisiae deletion strains, locus YOR144C, strain elg1, stronger effect = lower value 0.991 | S. cerevisiae deletion strains, locus YOR184W, strain ser1, stronger effect = lower value 0.997 | S. cerevisiae deletion strains, locus YOR231W, strain MKK1, stronger effect = lower value 0.959 | S. cerevisiae deletion strains, locus YOR265W, strain rbl2, stronger effect = lower value 1 | S. cerevisiae deletion strains, locus YOR270C, strain vph1, stronger effect = lower value 1.04 | S. cerevisiae deletion strains, locus YOR290C, strain snf2, stronger effect = lower value 0.991 | S. cerevisiae deletion strains, locus YOR316C, strain cot1, stronger effect = lower value 0.994 | S. cerevisiae deletion strains, locus YPL051W, strain arl3, stronger effect = lower value 1.01 | S. cerevisiae deletion strains, locus YPL078C, strain atp4, stronger effect = lower value 1 | S. cerevisiae deletion strains, locus YPL106C, strain sse1, stronger effect = lower value 0.999 | S. cerevisiae deletion strains, locus YPL240C, strain hsp82, stronger effect = lower value 1 | S. cerevisiae deletion strains, locus YPL256C, strain CLN2, stronger effect = lower value 0.946 | S. cerevisiae deletion strains, locus YPR119W, strain clb2, stronger effect = lower value 0.99 | S. cerevisiae deletion strains, locus YPR141C, strain kar3, stronger effect = lower value 0.988 | S. cerevisiae deletion strains, locus YPR163C, strain tif3, stronger effect = lower value 0.999 | S. cerevisiae deletion strains, locus YPR167C, strain met16, stronger effect = lower value 0.993 | S. cerevisiae deletion strains, strain wtn01, stronger effect = lower value 0.96 | S. cerevisiae strains, strain wild type, stronger effect = lower value 0.983
